Source: PubChem BioAssay (NCATS)
Records with an inconclusive call do not appear. Where a call stands in place of a potency, no number is given. The source made the active and inactive calls. Unless noted, calls come from the whole dose curve; as a rule, active = well fitted curve in the direction sought with a large enough effect; inconclusive = small, poorly fitted or top-dose-only effect, or another doubt; inactive = no such curve, though single readings can be large; an effect the other way counts as inactive or inconclusive.

Key:
[1] = Confirmation and Secondary Assay for Modulators of Hemoglobin Beta Chain Splicing at IVS2 705 locus (AID 930);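 note: HeLa cells stably expressing the EGFP-705 splicing reporter; GFP fluorescence per well restored by corrected splicing of the IVS2-705 intron in EGFP; series mostly up to about 46 µM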
Method in brief: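 Per-well GFP, captured at 1 x 8 µm resolution with 488 nm excitation, served as the read-out for HeLa EGFP-705 cells incubated 2 days with test compound versus DMSO.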

[2] = Cell Viability - LYMP2-001 (AID 921); note: nearly all actives have a fitted effect of over 70% in size; note: potency is the fitted concentration of half-maximal effect
Method in brief: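 Human lymphoblastoid cells (Coriell), 2500 per well, were preincubated 5 hr at 37 C, then exposed to compounds in complete medium for 24 hr at 37 C. Cellular ATP was read by CellTiter-Glo luminescence; AC50 from Hill fits of concentration-response data.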

[3] = MultiTox-Fluor Cytotoxicity Assay - LYMP1-001 - Dead Cells (AID 946); note: potency is the fitted concentration of half-maximal effect
Method in brief: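 Seed 2500 LYMP1-001 cells/well, incubate 5 hr at 37 C; add compound, 16 hr at 37 C; add MultiTox-Fluor reagent, 60 min RT; read dead-cell fluorescence Ex/Em=485/520. Normalize to DMSO and 15 uM tetraoctylammonium bromide.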

[4] = MultiTox-Fluor Cytotoxicity Assay - LYMP1-001 - Live Cells (AID 947)
[5] = Cell Viability - LYMP1-002 - Assay at 16 hr (AID 948)
Method in brief: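 Human lymphoblastoid cells (LYMP1-002), 2500/well, were preincubated 5 hr at 37 C, then exposed to compounds for 16 hr at 37 C in complete medium. Cellular ATP was read by CellTiter-Glo luminescence after 30 min at room temperature; AC50 from Hill fits.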

[6] = MultiTox-Fluor Cytotoxicity Assay - LYMP1-002 - Live Cells (AID 955)
Method in brief: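 Cytotoxicity in the human lymphoblastoid line LYMP1-002 is measured as loss of live-cell protease activity after 16 h treatment in complete culture medium. AC50 is derived from Hill-equation fits of qHTS concentration-response data.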

[7] = target: Muscarinic acetylcholine receptor M1 (Rattus norvegicus) (UniProt P08482); assay: qHTS Assay for Antagonists of Acetylcholine Muscarinic M1 Receptor: Kinetic Measurement of Intracellular Calcium Response (AID 943);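 note: Fluo-4 calcium signal as peak divided by basal fluorescence over 4 min; series mostly up to about 35 µM; nearly all actives have a fitted effect of over 75% in size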
Muscarinic acetylcholine receptor M1 (Rattus norvegicus), sequence (P08482 whole entry, looked up): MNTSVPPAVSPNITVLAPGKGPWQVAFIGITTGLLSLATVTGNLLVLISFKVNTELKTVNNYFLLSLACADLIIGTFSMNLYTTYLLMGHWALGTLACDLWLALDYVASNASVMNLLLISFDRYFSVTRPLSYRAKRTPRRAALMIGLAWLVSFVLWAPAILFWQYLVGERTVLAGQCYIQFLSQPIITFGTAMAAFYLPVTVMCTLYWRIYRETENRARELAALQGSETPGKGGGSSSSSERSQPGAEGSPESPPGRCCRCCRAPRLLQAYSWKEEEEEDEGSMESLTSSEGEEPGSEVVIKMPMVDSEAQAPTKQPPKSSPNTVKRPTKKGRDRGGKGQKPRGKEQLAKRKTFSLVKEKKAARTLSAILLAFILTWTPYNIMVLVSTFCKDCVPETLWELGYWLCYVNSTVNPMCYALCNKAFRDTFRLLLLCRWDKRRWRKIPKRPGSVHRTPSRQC
Method in brief: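 Intracellular calcium flux, recorded with Fluo-4 in a kinetic plate reader, served as signal; the response to carbachol at EC80 (100 nM final) was taken as maximal over minimal fluorescence after a 10 min compound pre-incubation in rat M1-CHO cells.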

[8] = target: Muscarinic acetylcholine receptor M1 (Rattus norvegicus) (UniProt P08482); assay: qHTS Assay for Antagonists of Acetylcholine Muscarinic M1 Receptor: Measurement of IP-One Response (AID 944); note: nearly all actives have a fitted effect of over 75% in size
Method in brief: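 Steps: plate transfected CHO-M1 cells overnight; add test compound, 10 min; add carbachol (200 nM, EC80) in stimulation buffer with LiCl; incubate 30 min; add labelled IP1 tracer and anti-IP1 antibody in lysis buffer; read HTRF after 10 min.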

[9] = target: Pyruvate kinase (Leishmania mexicana) (UniProt Q27686); assay: qHTS Validation Assay for Inhibitors of Leishmania Mexicana Pyruvate Kinase (AID 945)
Pyruvate kinase (Leishmania mexicana), sequence (Q27686 2-499 E452W): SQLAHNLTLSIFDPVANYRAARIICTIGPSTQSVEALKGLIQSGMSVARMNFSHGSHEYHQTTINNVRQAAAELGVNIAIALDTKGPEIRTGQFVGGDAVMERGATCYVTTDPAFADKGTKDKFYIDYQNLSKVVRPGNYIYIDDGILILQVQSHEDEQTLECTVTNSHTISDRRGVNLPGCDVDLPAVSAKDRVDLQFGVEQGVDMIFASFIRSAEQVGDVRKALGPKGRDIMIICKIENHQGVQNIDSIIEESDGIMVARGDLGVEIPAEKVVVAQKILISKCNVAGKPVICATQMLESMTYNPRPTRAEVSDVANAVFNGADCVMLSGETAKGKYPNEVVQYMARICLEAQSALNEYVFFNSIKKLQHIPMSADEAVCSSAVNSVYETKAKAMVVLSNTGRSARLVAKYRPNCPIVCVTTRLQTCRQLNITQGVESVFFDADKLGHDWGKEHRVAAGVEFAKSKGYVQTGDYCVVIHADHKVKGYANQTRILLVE
Method in brief: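 An endpoint luciferase assay: 0.2 nM LmPYK E451W turns over 0.5 mM PEP with 0.1 mM ADP for 1 h at room temperature, pH 7.2, before PKLight addition. Values are normalized to DMSO-only wells.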

[10] = target: Pyruvate kinase PKM (Homo sapiens) (UniProt P14618); assay: qHTS Assay for Activators of Human Muscle Pyruvate Kinase (AID 954; active = well fitted curve in the direction sought with a large enough effect, not every such curve was filed as active)
Pyruvate kinase PKM (Homo sapiens), sequence (P14618 whole entry, looked up): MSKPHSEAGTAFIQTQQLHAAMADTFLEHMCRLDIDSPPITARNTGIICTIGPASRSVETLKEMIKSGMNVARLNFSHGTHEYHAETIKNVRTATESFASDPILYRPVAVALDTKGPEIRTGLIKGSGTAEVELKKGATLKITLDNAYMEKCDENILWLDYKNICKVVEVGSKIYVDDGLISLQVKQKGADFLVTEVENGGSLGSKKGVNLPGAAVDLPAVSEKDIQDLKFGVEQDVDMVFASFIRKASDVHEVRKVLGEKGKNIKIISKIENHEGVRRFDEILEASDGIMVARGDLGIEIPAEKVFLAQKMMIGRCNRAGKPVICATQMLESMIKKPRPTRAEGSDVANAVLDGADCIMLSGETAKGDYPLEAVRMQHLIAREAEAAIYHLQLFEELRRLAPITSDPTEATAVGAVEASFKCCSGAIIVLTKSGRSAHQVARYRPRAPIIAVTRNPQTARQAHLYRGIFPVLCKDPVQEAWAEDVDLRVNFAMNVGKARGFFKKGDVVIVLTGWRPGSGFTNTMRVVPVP
Method in brief: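 Reaction: 0.1 nM purified PKM2 with 0.5 mM phosphoenolpyruvate and 0.1 mM ADP, room temperature, 1 h. Readout: luciferase-based ATP luminescence after stop reagent. Activators judged against a 0.3 nM enzyme column.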

For CCC(=O)NCCC1CCc2ccc3c(c21)CCO3 (configuration not stated), the outcome [1] was “inactive”.

For O=C(O)CN(CCN(CC(=O)O)CC(=O)O)CC(=O)O, the outcome [1] was “inactive”.

For CCCCCCCC(=O)O, the Potency [2] was “inactive”, the Potency [3] was “inactive” and the outcome [4] was “inactive”. For the same molecule, the outcome [5] was “inactive” and the outcome [6] was “inactive”.

For Nc1ccn([C@H]2CS[C@@H](CO)O2)c(=O)n1, the Potency [2] was “inactive”, the Potency [3] was “inactive” and the outcome [4] was “inactive”. The outcome [5] was “inactive” and the outcome [6] was “inactive”.

With CN=C(NC#N)Nc1ccc(C2=NNC(=O)C[C@@H]2C)cc1 the outcome [7] was “inactive”, the outcome [8] was “inactive” and the outcome [9] was “inactive”. For the same molecule, the outcome [10] was “inactive”.

For CCCC(=O)Nc1ncnc2c1ncn2C1OC2COP(=O)(O)OC2C1OC(=O)CCC (configuration not stated), the outcome [1] was “inactive”.

In the case of CC[N+](C)(C)Cc1ccccc1Br, the outcome [9] is reported as “inactive” and the outcome [10] is reported as “inactive”.

For Cc1ccccc1, the Potency [2] was “inactive”, the Potency [3] was “inactive” and the outcome [4] was “inactive”. The outcome [5] was “inactive” and the outcome [6] was “inactive”.

In the case of CC(O)CO (configuration not stated), the Potency [2] is reported as “inactive”, the Potency [3] is reported as “inactive” and the outcome [4] is reported as “inactive”. The outcome [5] was “inactive” and the outcome [6] was “inactive”.

In the case of CC1=C2[C@@H]([C@H](C)CC[C@H]2/C=C(\C)C(=O)O)[C@H](O)C1, the Potency [2] is reported as “inactive”, the Potency [3] is reported as “inactive” and the outcome [4] is reported as “inactive”. The outcome [5] was “inactive” and the outcome [6] was “inactive”.

In the case of IC(I)I, the Potency [2] is reported as “inactive”, the Potency [3] is reported as “inactive” and the outcome [4] is reported as “inactive”. The outcome [5] was “inactive” and the outcome [6] was “inactive”.

With O=C(O)CCC(=O)C(=O)O the Potency [2] was “inactive”, the Potency [3] was “inactive” and the outcome [4] was “inactive”. For the same molecule, the outcome [5] was “inactive” and the outcome [6] was “inactive”.

For O=CCCCC=O, the Potency [2] was 15.8 µM (active), the Potency [3] was “inactive” and the outcome [5] was “inactive”. The outcome [6] was “inactive”.

In the case of Nc1c(Br)cc(Br)cc1CNC1CCC(O)CC1 (configuration not stated), the outcome [1] is reported as “inactive”.

For CCCCCCCC/C=C\CCCCCCCC(=O)O, the Potency [2] was “inactive”, the Potency [3] was “inactive” and the outcome [5] was “inactive”. For the same molecule, the outcome [6] was “inactive”.

With O=S(=O)(O)O the Potency [2] was “inactive”, the Potency [3] was “inactive” and the outcome [4] was “inactive”. The outcome [5] was “inactive” and the outcome [6] was “inactive”.

With CCCCC/C=C\C/C=C\CCCCCCCC(=O)O the Potency [2] was “inactive”, the Potency [3] was “inactive” and the outcome [5] was “inactive”. The outcome [6] was “inactive”.

With CC1=C(/C=C/C(C)=C/C=C/C(C)=C/C=C/C=C(C)/C=C/C=C(C)/C=C/C2=C(C)CCCC2(C)C)C(C)(C)CCC1 the outcome [1] was “inactive”.

With CC1=C(/C=C/C(C)=C/C=C/C(C)=C/C=C/C=C(C)/C=C/C=C(C)/C=C/C2=C(C)C(=O)CCC2(C)C)C(C)(C)CCC1=O the outcome [1] was “inactive”.

For CCOC(C)=O, the Potency [2] was “inactive”, the Potency [3] was “inactive” and the outcome [4] was “inactive”. For the same molecule, the outcome [5] was “inactive” and the outcome [6] was “inactive”.

With NC(=O)c1ncn(C2OC(CO)C(O)C2O)n1 (configuration not stated) the outcome [1] was “inactive”.

With CN1Cc2c(N)cccc2C(c2ccccc2)C1 (configuration not stated) the outcome [1] was “inactive”.

With CC(C)(C)NC(=O)[C@@H]1C[C@@H]2CCCC[C@@H]2CN1C[C@@H](O)[C@H](Cc1ccccc1)NC(=O)[C@H](CC(N)=O)NC(=O)c1ccc2ccccc2n1 the Potency [3] was 50.1 µM (active).

For CCOc1ccc2c(c1)C(C)=CC(C)(C)N2, the Potency [2] was “inactive”, the outcome [1] was “inactive” and the Potency [3] was “inactive”. For the same molecule, the outcome [4] was “inactive”, the outcome [5] was “inactive” and the outcome [6] was “inactive”.

For COc1ccc(CCNC[C@H](O)c2ccc(O)cc2)cc1OC, the outcome [9] was “inactive” and the outcome [10] was “inactive”.

In the case of C[C@@H]1CCC2[C@@H](C)[C@@H](O)O[C@@H]3O[C@@]4(C)CC[C@@H]1[C@@]23OO4 (some centres not stated), the outcome [1] is reported as “inactive”.

In the case of Oc1cc(O)c2c(c1)OC(c1ccc(O)c(O)c1)C(O)C2 (configuration not stated), the outcome [1] is reported as “inactive”.

For CC1=C(/C=C/C(C)=C/C=C/C(C)=C/CO)C(C)(C)CCC1, the outcome [1] was “inactive”, the outcome [5] was “inactive” and the outcome [6] was “inactive”.

With CC(C)=O the Potency [2] was “inactive”, the Potency [3] was “inactive” and the outcome [4] was “inactive”. The outcome [5] was “inactive” and the outcome [6] was “inactive”.

For C=CCSSSCC=C, the outcome [1] was “inactive”.

With CC(C(=O)O)c1ccc(N2Cc3ccccc3C2=O)cc1 (configuration not stated) the outcome [1] was “inactive”.
